The full list was thinned out, with hits kept by preference.
ALOX12 inh = Primary qHTS assay for inhibitors of human arachidonate 12S-lipoxygenase (ALOX12): Round 2 | 580,000 compounds, 1.1% hits | AID 1671190, 2021 | Potency, µM (doses to about 108 µM), for the others: at the top dose activity change, negative = inhibition, actives largely listed as inhibitors | purified 12hLO, xylenol orange hydroperoxide absorbance | Polyunsaturated fatty acid lipoxygenase ALOX12 (Homo sapiens), P18054; note: potency is the fitted concentration of half-maximal effect
Target sequence (P18054 whole entry, looked up): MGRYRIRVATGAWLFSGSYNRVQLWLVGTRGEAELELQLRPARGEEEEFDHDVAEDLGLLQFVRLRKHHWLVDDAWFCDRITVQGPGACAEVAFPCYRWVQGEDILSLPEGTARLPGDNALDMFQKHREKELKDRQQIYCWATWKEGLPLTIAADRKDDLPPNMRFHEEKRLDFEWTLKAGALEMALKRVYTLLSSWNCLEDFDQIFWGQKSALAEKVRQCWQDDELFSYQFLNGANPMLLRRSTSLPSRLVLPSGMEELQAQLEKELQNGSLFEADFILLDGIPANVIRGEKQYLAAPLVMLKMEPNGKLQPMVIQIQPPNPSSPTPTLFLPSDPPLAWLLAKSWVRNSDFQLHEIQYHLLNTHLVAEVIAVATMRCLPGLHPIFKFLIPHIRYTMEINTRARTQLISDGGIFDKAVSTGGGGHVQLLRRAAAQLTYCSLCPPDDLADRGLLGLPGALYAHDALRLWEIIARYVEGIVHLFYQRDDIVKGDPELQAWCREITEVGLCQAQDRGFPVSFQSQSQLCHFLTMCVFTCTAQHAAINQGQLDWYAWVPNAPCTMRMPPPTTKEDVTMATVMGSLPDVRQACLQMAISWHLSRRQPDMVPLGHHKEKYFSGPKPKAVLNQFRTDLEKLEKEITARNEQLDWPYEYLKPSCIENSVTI
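Purified human 12hLO at 150 nM in 25 mM Hepes, 0.01% Triton X-100, pH 7.0, preincubated 15 min at room temperature with compound. Reaction started with 40 uM arachidonic acid, 30 min at room temperature. Hydroperoxide measured by Fe-xylenol orange, 573/405 nm absorbance ratio.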
DT40 TDP1 CPT = qHTS for Inhibitors of human tyrosyl-DNA phosphodiesterase 1 (TDP1): qHTS in cells in presence of CPT | chicken DT40 Tdp1-/-;hTDP1 cells + 20 nM CPT, ATP luminescence, 48 h | Potency, µM (top dose mostly 46.2 µM), without a hit: at the top dose activity change, negative = growth inhibition, usual class: inhibitors | 420,000 compounds, 12% hits | AID 686979, 2013; note: potency is the fitted concentration of half-maximal effect; nearly all actives have a fitted effect of over 55% in size
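Chicken DT40 Tdp1-/- cells complemented with human TDP1, 400 cells/well, exposed to compounds plus 20 nM camptothecin for at least 48 h at 37 C; viability read as ATP content by CellTiter-Glo luminescence.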
IL1B secr inh = qHTS for Inhibitors of Inflammasome Signaling: IL-1-beta AlphaLISA Primary Screen. 360,000 compounds, 4.7% hits. THP-1 LPS/ATP IL-1B secretion, AlphaLISA, 16 h; hits give low values. activity change, % at 57.5 µM. AID 743279, 2014; in the data active = activity change below about -50%; inconclusive = mostly about -30% to -49%
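Secreted IL-1B measured by AlphaLISA bead assay after 16 h compound exposure of THP-1 cells; compounds (final up to 57.5 uM) added 1 h before LPS (250 ng/mL) and ATP (1.25 mM) stimulation; lower signal means less secretion.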
TDP1 cell noCPT = qHTS for Inhibitors of human tyrosyl-DNA phosphodiesterase 1 (TDP1): qHTS in cells in absence of CPT | DT40 Tdp1-/- hTDP1 cells, no CPT, ATP luminescence, 48 h | Potency, µM (highest dose often 46.2 µM), inactives show at the top dose activity change, negative = growth inhibition, actives largely listed as inhibitors | 420,000 compounds, 15% hits; note: potency is the fitted concentration of half-maximal effect; nearly all actives have a fitted effect of over 55% in size
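Readout: luminescence from CellTiter-Glo after 30 min in the dark at RT. Cells: DT40 Tdp1-/- with stable hTDP1, 400/well. Exposure: compounds alone, ≥48 hr, 37 °C.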
HT1080NT lethal = qHTS for induction of synthetic lethality in tumor cells producing 2HG: qHTS for the HT-1080-NT fibrosarcoma cell line; HT-1080-NT fibrosarcoma viability, CellTiter-Glo ATP luminescence, 48 h; Potency, µM (series often up to 46.1 µM), for inactives: at the top dose activity, negative = less viability, hits mostly cytotoxic; 360,000 compounds, 1.6% hits; AID 686970, 2013;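 note: NT is the 2HG producing partner of a matched IDH1 knockdown line; potency is the fitted concentration of half-maximal effect; 0% = DMSO-treated cells and -100% = media-only wells without cells; nearly all actives have a fitted effect of over 55% in size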
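Luminescent CellTiter-Glo readout after 48 hours of compound exposure at 37 degrees C defined viability of HT-1080-NT cells. Activity was normalized to DMSO wells and cell-free media wells; concentration-response curves were fitted and assigned curve classes.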
HT1080 IDH1KD tx = qHTS for induction of synthetic lethality in tumor cells producing 2HG: qHTS for the HT-1080-IDH1KD cell line. Potency, µM (series often up to 46.1 µM), for the others: at the top dose activity, negative = toxicity, hits mostly cytotoxic. 360,000 compounds, 2% hits. HT-1080 IDH1 knockdown viability, ATP luminescence, 48 h;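 note: potency is the fitted concentration of half-maximal effect; 0% = DMSO wells and -100% = cell-free medium wells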
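After a 2 h attachment period, IDH1KD HT-1080 cells took pin-transferred compound for 48 h at 37 °C; ATP-based luminescence after 10 min room-temperature reagent incubation reported viability.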
Numbers without * were called inactive; i = inactive; ? = inconclusive; · = no result shown; [ ] = remark or other dose. Unless noted, calls come from the whole dose curve; as a rule, active = well fitted curve in the direction sought with a large enough effect; inconclusive = small, poorly fitted or top-dose-only effect, or another doubt; inactive = no such curve, though single readings can be large; an effect the other way counts as inactive or inconclusive. Unless noted, % is set by controls: 0 for no effect and ±100 for the full control effect.

SMILES	ALOX12 inh	DT40 TDP1 CPT	IL1B secr inh	TDP1 cell noCPT	HT1080NT lethal	HT1080 IDH1KD tx
CCCCNC(=O)C1=C(N)C(C(=O)Nc2ccc(C)c(S(=O)(=O)N3CCCCC3)c2)SC1=Nc1ccc(C)cc1C (stereo unspecified)	-34%	23µM*	0	23µM*	-14%	-26%
CC(C)N(C(=O)CSc1nc2ccc(Cl)cc2[nH]1)c1ccccc1	?	?	·	23µM*	·	·
COC(=O)c1c(C)oc2ccc(N(C(=O)c3ccncc3)S(=O)(=O)c3ccc(Br)cc3)cc12	-25%	8.2µM*	·	3.7µM*	·	·
C=CCn1c(SCC(=O)NC(N)=O)nnc1-c1cc2c(s1)CCC(CC)C2 (stereo unspecified)	1%	-17%	-21	?	0%	-8%
CCc1c(C)nc2c(Br)cccc2c1Cl	29%	·	·	·	·	·
CC(=O)c1cccc(NC(=O)c2cccc(S(=O)(=O)N(C)C)c2)c1	-1%	-2%	-2	?	5%	9%
c1ccc(-c2nc(NCc3cccnc3)c3oc4ccccc4c3n2)cc1	16µM*	?	-24	?	?	?
COc1ccc(CCNc2cc(C)nc3c(-c4ccccc4)c(C)nn23)cc1OC	7%	?	5	16µM*	-1%	-1%
Cn1c(=O)c2ncn(CC(=O)Nc3cccc(-c4nc5ccccc5s4)c3)c2n(C)c1=O	2%	15µM*	39	15µM*	?	-2%
COCCCNC(=O)C(=O)N1CCN(c2nc(C)c3c(c2C#N)CCCC3)CC1	-6%	·	·	·	·	·
CCOC(=O)c1cc2c(=O)n3cccc(C)c3nc2n(CC(C)C)c1=NC(=O)c1ccco1	?	?	-4	21µM*	6%	-16%
Cc1cc(O)c(C(=O)/C=C/c2ccc(C(C)C)cc2)c(=O)o1	?	-21%	-8	?	5%	14%
CC(=O)NC(c1ccccc1)c1nc(-c2csc3ccccc23)cs1 (stereo unspecified)	-11%	?	5	?	-6%	-30%
O=C(N[C@H]1CO[C@H]2[C@@H]1OC[C@@H]2n1nnnc1Oc1ccc(-n2ccnc2)cc1)N1CCOCC1	38%	·	·	·	·	·
CC1CCCN(C(=O)c2cc(S(=O)(=O)N3CCCCC3)c[nH]2)C1 (stereo unspecified)	4%	-23%	21	?	-10%	6%
Cc1cccc2[nH]c(CO)nc12	12%	·	·	·	·	·
Cc1ccc(Nc2nc(CSc3nnc(-c4ccccc4C)n3C)cs2)cc1	7%	?	?	?	-6%	-13%
CSc1nc2sc3c(c2c(=O)n1-c1ccc(C)c(Cl)c1)CCN(C(C)=O)C3	-22%	?	·	15µM*	·	·
O=C(Nc1cccc(Nc2ccccc2)c1)c1cnn2c1NC(=C1CC1)C=C2C(F)F	·	4.5µM*	·	14µM*	·	·
Cc1ccc(C(=O)N2CCc3ccc(NC(=O)Nc4ccc(C)c(F)c4)cc32)cc1	-14%	·	·	·	·	·
CC1(COc2ccc3[nH]ccc3c2)COc2ccc(C(=O)NCc3cccs3)cc2N1 (stereo unspecified)	7%[176 µM]	·	·	·	·	·
COc1ccc(/C=C2\SC(=S)N(N3CCOCC3)C2=O)c(OC)c1	27%	-24%	0	16µM*	7%	12%
Cc1ccccc1CNC(=O)c1ccc(Cn2c(SCc3cccc(F)c3)nc3cccnc32)cc1	-16%	15µM*	·	15µM*	·	·
O=C(N/N=C/c1cc(Cl)cc([N+](=O)[O-])c1O)c1cccc(S(=O)(=O)N2CCOCC2)c1	?	-19%	14	?	16µM*	?
CCc1ccc(Nc2cc(C)nc3nc(Cc4ccc(Cl)cc4)nn23)cc1	-11%	16µM*	·	9.2µM*	·	·
SMILES	ALOX12 inh	DT40 TDP1 CPT	IL1B secr inh	TDP1 cell noCPT	HT1080NT lethal	HT1080 IDH1KD tx
COc1ccc(-c2nc3c(s2)CN(C(C(=O)O)c2c[nH]c4c(OC)cccc24)CC3)cc1OC (stereo unspecified)	-6%	·	·	·	·	·
COc1ccc(C(CCN2CCOCC2)c2c(OC)cc(OC)c3ccc(=O)oc23)cc1 (stereo unspecified)	-13%	?	-3	21µM*	-1%	0%
Cc1nc2nc(SCC(=O)NCCCN3CCCC3)nn2c(C)c1Cc1ccccc1Cl	27%	?	-54*	?	-5%	-19%
O=C(CCNC(=O)c1cccs1)Nc1cccnc1N1CCCC1	13%	·	·	·	·	·
CNC(=S)NNC(=O)c1ccccc1C	55%	·	·	·	·	·
COc1ccc(-c2nc(CSc3nc4ncccc4[nH]3)c(C)o2)cc1OC	1%	?	·	21µM*	·	·
O=[N+]([O-])c1cc(C(F)(F)F)ccc1NCCOc1ccccc1	-3%	-12%	-78*	-20%	-4%	-2%
CCN(CC)CCSc1nc2ccccc2n1Cc1ccccc1	?	?	-18	16µM*	-10%	-9%
COc1ccccc1Nc1nc(NCCC(C)C)nc(N)c1[N+](=O)[O-]	?	?	6	18µM*	8%	6%
CCN(CC)C(=O)c1cccc(-c2csc(C(C)(O)c3cccc(OC)c3)n2)c1 (stereo unspecified)	4%	18µM*	-15	23µM*	-4%	?
O=C(CSc1ccc(F)cc1)Nc1ccccc1Br	2%	3%	9	0%	?	16%
O=C(Nc1ccccc1)c1cc(C2CCCCN2C(=O)CCc2ccccc2)on1 (stereo unspecified)	4%	?	9	-26%	-1%	-3%
CCN(CC)C(=O)c1ccc(Nc2nnc(-c3ccc(C)c(S(=O)(=O)NC)c3)c3ccccc23)cc1	-11%	26µM*	·	21µM*	·	·
CCC(C)NC(=O)CC(c1ccccc1)c1cc(C)ccc1O (stereo unspecified)	-3%	0%	19	7%	9%	13%
CC(C)(C)NC(=O)CN(C(=O)c1snc(C(=O)NC2CCCCC2)c1N)c1ccc(F)cc1	-15%	?	-10	?	-1%	-10%
O=C(COC(=O)Cn1cnc2ccccc2c1=O)Nc1ccccc1Sc1ccc(Cl)cc1	-27%	13µM*	0	26µM*	-2%	-1%

Screens (PubChem)
